PubChem BioAssay
Calls of active or inactive are those of the source.

Tests used:
[1] = HepG2 liver cancer cell viability effects, profiling panel, resazurin fluorescence, 24 h, PK04 Diversity Set (AID 1172); conditions: higher = more signal
[2] = basal S. cerevisiae growth modulation, no modifier, primary screen, OD600, strain BY4716, 24 h, basal condition (AID 1173); conditions: OD600, 24 h, higher = more signal, called active from +8 up or from −8 down
[3] = MM1S myeloma cell viability, profiling panel, resazurin fluorescence, basal, 24 h, PK04 Diversity Set (AID 1174); conditions: higher = more signal, called active from +8 up or from −8 down;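 also: MM1S multiple myeloma cell line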
[4] = target: Dihydroorotate dehydrogenase (quinone), mitochondrial (Plasmodium falciparum (isolate 3D7)) (UniProt Q08210); test: PfDHODH enzyme inhibitors, primary screen, biochemical, C-terminal His tag, absorbance 600 nm (AID 1175); conditions: DCIP absorbance 600 nm, higher = more signal, called active from +8 up or from −8 down;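 also: recombinant parasite enzyme with a five histidine tag at its C terminus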
Chain of Dihydroorotate dehydrogenase (quinone), mitochondrial (Plasmodium falciparum (isolate 3D7)) (Q08210 whole entry, looked up): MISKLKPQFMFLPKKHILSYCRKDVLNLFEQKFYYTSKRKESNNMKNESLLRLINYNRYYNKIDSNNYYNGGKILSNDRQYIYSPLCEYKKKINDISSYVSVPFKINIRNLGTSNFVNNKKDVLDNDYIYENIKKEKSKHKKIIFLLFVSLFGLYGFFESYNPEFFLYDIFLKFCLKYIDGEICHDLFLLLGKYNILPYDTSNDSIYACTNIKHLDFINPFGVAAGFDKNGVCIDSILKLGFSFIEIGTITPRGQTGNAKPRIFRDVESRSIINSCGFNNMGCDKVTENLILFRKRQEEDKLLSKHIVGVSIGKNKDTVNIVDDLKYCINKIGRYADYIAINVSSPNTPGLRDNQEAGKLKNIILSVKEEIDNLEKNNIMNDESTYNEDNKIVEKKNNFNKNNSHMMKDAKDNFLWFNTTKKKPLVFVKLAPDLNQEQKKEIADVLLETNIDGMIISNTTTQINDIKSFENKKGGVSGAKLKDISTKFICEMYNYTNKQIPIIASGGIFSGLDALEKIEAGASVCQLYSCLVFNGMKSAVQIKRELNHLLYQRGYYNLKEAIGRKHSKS

[5] = S. cerevisiae RM11-1a growth modifiers, primary screen, strain RM11-1a, OD600, basal, 24 h (AID 1177); conditions: OD600, 24 h, higher = more signal, called active from +8 up or from −8 down;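 also: cultures grown under basal conditions with no added stressor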
[6] = E. coli acrAB mutant growth effects, primary screen, E. coli filamentation inducers, strain DRC39, OD650, 24 h (AID 1178); conditions: higher = more signal, called active from +8 up or from −8 down;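 also: growth measured as culture turbidity by optical density at 650 nm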
[7] = E. coli acrAB mutant growth effects, primary screen, E. coli filamentation inducers, strain DRC39, OD650, 48 h (AID 1179);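 also: screen aims at cell division blockers that make cells filament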; conditions: E. coli DRC39 delta-acrAB growth, higher = more signal, called active from +8 up or from −8 down
[8] = RPMI8226 myeloma cell viability, profiling panel, resazurin fluorescence, basal, 24 h, PK04 Diversity Set (AID 1180); conditions: higher = more signal;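 also: RPMI8826 multiple myeloma cell line at 5000 cells per well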
[9] = target: E3 ubiquitin-protein ligase XIAP (Homo sapiens) (UniProt P98170); test: XIAP binders, primary screen, biophysical, small-molecule microarray, fluorescence 635 nm (AID 1181); conditions: small-molecule microarray binding, higher = more signal;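 also: score merges 667 nm emission and signal to noise over triplicate slides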
Chain of E3 ubiquitin-protein ligase XIAP (Homo sapiens) (P98170 whole entry, looked up): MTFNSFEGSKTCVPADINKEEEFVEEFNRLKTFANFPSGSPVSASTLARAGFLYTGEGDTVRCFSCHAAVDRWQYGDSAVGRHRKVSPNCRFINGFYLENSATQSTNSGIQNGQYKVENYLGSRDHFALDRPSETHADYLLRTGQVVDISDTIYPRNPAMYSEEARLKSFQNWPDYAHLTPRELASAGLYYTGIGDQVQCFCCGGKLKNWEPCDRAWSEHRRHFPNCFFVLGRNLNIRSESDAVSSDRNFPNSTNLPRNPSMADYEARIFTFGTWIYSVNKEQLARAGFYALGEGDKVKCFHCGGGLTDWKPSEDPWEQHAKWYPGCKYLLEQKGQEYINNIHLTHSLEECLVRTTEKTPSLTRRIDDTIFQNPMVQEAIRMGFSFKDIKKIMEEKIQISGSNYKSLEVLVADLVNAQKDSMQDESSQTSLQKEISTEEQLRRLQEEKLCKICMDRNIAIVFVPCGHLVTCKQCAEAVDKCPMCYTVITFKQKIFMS

[10] = tested on: XIP peptide (Xip251-270) binding; test: small-molecule binders of XIP peptide, primary screen, biochemical, small-molecule microarray, fluorescence 635/667 nm, 0.1 µg/mL protein (AID 1182); conditions: fluorescent protein binding, 635 nm, higher = more signal, called active from +8 up or from −8 down
XIP peptide (Xip251-270) = test: small-molecule binders of XIP peptide, primary screen, biochemical, small-molecule microarray, fluorescence 635/667 nm, 0.5 µg/mL protein (AID 1183); conditions: small-molecule microarray binding, fluorescence 635 nm; higher = more signal
[11] = Plasmodium falciparum growth inhibition, primary screen, strain 3D7, DAPI fluorescence, 100 nL (AID 1184);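 also: parasites grown inside human red blood cells in medium with human serum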; conditions: P. falciparum 3D7 growth, 3 d, higher = more signal
[12] = target: Homeobox protein Hox-A13 (Mus musculus) (UniProt Q62424); test: inhibitors of HoxA13-DNA binding, primary screen, biochemical, fluorescence polarization, labeled oligonucleotide (AID 1185); conditions: 15 min, higher = more signal, called active from +8 up or from −8 down
Chain of Homeobox protein Hox-A13 (Mus musculus) (Q62424 whole entry, looked up): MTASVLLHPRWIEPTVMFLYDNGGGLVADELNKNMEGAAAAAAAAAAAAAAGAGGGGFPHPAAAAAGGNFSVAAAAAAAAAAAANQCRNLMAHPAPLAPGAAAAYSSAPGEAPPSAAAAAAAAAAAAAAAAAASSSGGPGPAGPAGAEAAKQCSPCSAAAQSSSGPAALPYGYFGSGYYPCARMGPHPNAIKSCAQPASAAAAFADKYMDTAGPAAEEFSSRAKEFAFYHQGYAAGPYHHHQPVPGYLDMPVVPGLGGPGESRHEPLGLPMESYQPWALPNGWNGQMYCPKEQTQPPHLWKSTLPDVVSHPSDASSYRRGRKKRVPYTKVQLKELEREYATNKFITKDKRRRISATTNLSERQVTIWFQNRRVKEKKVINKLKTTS

Structure (SMILES) | z-score [1] | z-score [2] | z-score [3] | composite z-score [4] | z-score [5] | z-score [6] | z-score [7] | z-score [8] | composite z-score [9] | composite z-score [10] | composite z-score (XIP peptide (Xip251-270)) | z-score [11] | z-score [12]
COc1cccc([C@@H]2[C@@H](C)CC[C@H]3C(=O)N4[C@H](c5cccc(OC)c5)[C@@H](C)CC[C@H]4C(=O)N23)c1 | 1.96 | -2.76 (inactive) | 1.24 (inactive) | -1.35 (inactive) | -3.28 (inactive) | 0.697 (inactive) | -1.17 (inactive) | 1.42 | -0.0599 | -0.142 (inactive) | 0.379 | 0.137 | -1.96 (inactive)
CCC(=O)[C@]12O[C@@]3([C@@H]4C(=O)OCC[C@@H]41)N(CC)C(C)=C(C(=O)OC)[C@@H](c1ccccc1)N3C2=O | 0.121 | -2.81 (inactive) | -0.01 (inactive) | -0.191 (inactive) | -0.805 (inactive) | -0.772 (inactive) | 0.09 (inactive) | 0.74 | 0.0178 | 0.592 (inactive) | -0.499 | -1.06 | -0.864 (inactive)
Cc1ccc(S(=O)(=O)N[C@H]2COC(=O)CC=C[C@H](C)COC(=O)N[C@@H](C)C(=O)CC=C[C@@H]2C)cc1 | 0.115 | -0.949 (inactive) | 1.71 (inactive) | 0.32 (inactive) | -0.698 (inactive) | 0.583 (inactive) | 0.286 (inactive) | 1.06 | -0.0282 | -0.478 (inactive) | 0.619 | -1.23 | -1.11 (inactive)
CO[C@H]1COC(=O)[C@H](C)COC(=O)[C@H](Cc2ccccc2)NC(=O)CC=C[C@H]1C | 0.492 | -1.3 (inactive) | 0.62 (inactive) | -0.393 (inactive) | -0.954 (inactive) | 0.192 (inactive) | 0.144 (inactive) | 0.254 | -0.267 | -0.454 (inactive) | 0.613 | 0.724 | 0.57 (inactive)
O=C(O)[C@@H]1Cc2c([nH]c3ccccc23)[C@@H](c2ccccc2)N1 | 0.326 | -0.949 (inactive) | 1.14 (inactive) | -0.36 (inactive) | -0.19 (inactive) | -0.266 (inactive) | 0.0747 (inactive) | 0.724 | -0.127 | 0.0176 (inactive) | 0.0822 | -0.421 | 0.969 (inactive)
CO[C@H]1COC(=O)[C@H](CCSC)NC(=O)CC=C[C@@H](C)COC(=O)[C@@H](OCc2ccccc2)C=C[C@@H]1C | 0.732 | 0.0539 (inactive) | 1.06 (inactive) | 0.292 (inactive) | 0.449 (inactive) | 0.607 (inactive) | 0.26 (inactive) | 0.658 | -0.12 | 0.786 (inactive) | 0.581 | -0.115 | 0.26 (inactive)
C=CCc1cccc([C@H]2N[C@H](C(=O)O)CC[C@@H]2C)c1 | 0.615 | 0.182 (inactive) | 0.948 (inactive) | 1.09 (inactive) | 1.14 (inactive) | 0.0903 (inactive) | 0.129 (inactive) | 1.02 | -0.0476 | 0.517 (inactive) | 0.921 | -0.441 | 0.811 (inactive)
CO[C@@H]1COC(=O)[C@H](C)NC(=O)CC=C[C@@H](C)[C@H](NS(=O)(=O)c2ccc(C)cc2)COC(=O)CC=C[C@@H]1C | 0.825 | -0.364 (inactive) | 0.507 (inactive) | 0.605 (inactive) | 0.655 (inactive) | 0.798 (inactive) | 0.547 (inactive) | 0.271 | -0.0835 | -0.44 (inactive) | -0.507 | 0.635 | 0.769 (inactive)
CO[C@@H]1COC(=O)CC=C[C@H](C)COC(=O)[C@H](Cc2ccccc2)NC(=O)CC=C[C@H]1C | 0.0057 | -1.95 (inactive) | 0.266 (inactive) | 0.519 (inactive) | -1.02 (inactive) | 0.131 (inactive) | -0.0502 (inactive) | -0.094 | 0.0896 | 0.717 (inactive) | 0.18 | 0.684 | -0.631 (inactive)
CC(=O)Nc1ccc([C@H]2[C@H](C)CC[C@H]3C(=O)N4[C@@H](CC[C@@H](C)[C@@H]4c4ccc(NC(C)=O)cc4)C(=O)N32)cc1 | 1.23 | -1.08 (inactive) | -0.269 (inactive) | 0.124 (inactive) | 0.897 (inactive) | 1.22 (inactive) | 0.141 (inactive) | 0.868 | -0.0204 | 1.46 (inactive) | 0.757 | 0.179 | -6.37 (inactive)
CO[C@H]1COC(=O)CC=C[C@@H](C)COC(=O)[C@@H](C)NC(=O)CC=C[C@@H]1C | 0.931 | -2.02 (inactive) | 1.13 (inactive) | -0.0214 (inactive) | -4.97 (inactive) | 0.236 (inactive) | -1.28 (inactive) | 0.181 | -0.216 | 0.89 (inactive) | 0.405 | -0.437 | 0.382 (inactive)
